According to the supplement of paper PMC10981050:
Several values for one entry are separate records, joined by “and”; a condition that tells them apart may be missing. Equal entries are not always repeated.

Experiments:
Experiment in all cases: cell viability relative to vehicle control; higher = less cytotoxic
Settings in all cases: 10 µM
K562 = test system: K562
How it was run: (§1)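 Mutant clones made by CRISPR editing and their isogenic wild-type counterparts, from four leukaemia lines, were exposed to a single 10 µM dose of each library compound for 48 h. The supernatant was then removed and CellTiter-Glo luminescence was read. Viability was reported as percent of the on-plate vehicle control.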

MARIMO = test system: MARIMO
How it was run: as §1

MOLM14 = test system: MOLM14
How it was run: as §1

OCI-AML2 = test system: OCI-AML2
How it was run: as §1

Row | Compound | cell viability (K562; SRSF2 genotype: SRSF2 P95H/wt) | cell viability (K562; SRSF2 genotype: SRSF2 wt/wt) [%] | cell viability (MARIMO; SRSF2 genotype: SRSF2 P95H/wt) [%] | cell viability (MARIMO; SRSF2 genotype: SRSF2 wt/wt) [%] | cell viability (MOLM14; SRSF2 genotype: SRSF2 P95H/wt) [%] | cell viability (MOLM14; SRSF2 genotype: SRSF2 wt/wt) [%] | cell viability (OCI-AML2; SRSF2 genotype: P95H/wt) [%] | cell viability (OCI-AML2; SRSF2 genotype: wt/wt) [%]
1 | CCc1c(C(=O)C(N)=O)c2c(OCC(=O)O)cccc2n1Cc1ccccc1 | 93.5% and 89.8% | 88.8 | 82.6 | 92 | 93.1 | 95.2 | 84 | 90.6
2 | O=C(c1ccccc1O)c1[nH]c(Cl)c(Cl)c1-n1c(C(=O)c2ccccc2O)cc(Cl)c1Cl [Marinopyrrole A (Maritoclax)] | 12.6% and 15.9% | 14.3 | 24.9 | 21.3 | 13.5 | 12.8 | 4.26 | 11.9
3 | NC(=O)CN1CC(c2ccccc2)CC1=O (stereo not drawn) [Phenylpiracetam] | 94.8% and 94.3% | 97.6 | 102 | 96.9 | 99.8 | 98.1 | 101 | 103
4 | CNCC(O)c1ccc(O)cc1 (stereo not drawn) [Synephrine (Oxedrine)] | 106% and 102% | 94.5 | 103 | 98.5 | 97.4 | 101 | 98.4 | 106
5 | O=C(NC(=O)c1c(F)cccc1F)Nc1ccc(OC(F)(F)C(F)OC(F)(F)F)c(Cl)c1 (stereo not drawn) [Novaluron] | 110% and 101% | 113 | 94.2 | 98.4 | 106 | 106 | 98.1 | 109
6 | O=c1[nH]c2ccccc2n1CCCN1CCC(n2c(=O)[nH]c3cc(Cl)ccc32)CC1 [Domperidone (Motilium)] | 78.9% and 85.9% | 79.7 | 77.9 | 87.4 | 92.4 | 91.8 | 78.8 | 85.7
7 | O=S(=O)(F)Cc1ccccc1 [PMSF (Phenylmethylsulfonyl Fluoride)] | 95.7% and 94.9% | 97 | 100 | 99.5 | 99.3 | 102 | 102 | 96.1
8 | C=C[C@H]1CN2CC[C@]3(C(=O)Nc4ccccc43)[C@@H]2C[C@@H]1/C(=C\OC)C(=O)OC [Corynoxeine] | 92.3% and 98.1% | 97.7 | 84.5 | 81.1 | 93.8 | 93.1 | 96 | 95.4
9 | CC(=O)OCC1=C(C(=O)O)N2C(=O)C(N)C2SC1 (stereo not drawn) [7-Aminocephalosporanic acid] | 107% and 103% | 102 | 101 | 108 | 111 | 107 | 109 | 110
10 | C=C[C@]12CN(C)[C@@H]3[C@H]4CO[C@H](C[C@H]41)[C@]1(C(=O)Nc4ccccc41)[C@@H]32 [Gelsemine] | 91.8% and 88.5% | 87.9 | 87.9 | 97.5 | 96 | 90 | 90.1 | 90
11 | Nc1ncnc2c1ccn2[C@@H]1O[C@H](CO)[C@@H](O)[C@H]1O [Tubercidin] | 4.16% and 3.19% | 3.9 | 1.78 | 1.63 | 0.87 | 1.22 | 0.61 | 0.99
12 | C[N+](C)(C)CCCCCCCCCC[N+](C)(C)C [Decamethonium Bromide] | 100% and 109% | 111 | 98.9 | 102 | 102 | 101 | 120 | 102
13 | CC(C)(C)[C@]1(O)CC2OC(=O)CC23C(=O)OC2OC(=O)[C@H](O)C231 (stereo partly drawn) [Bilobalide] | 108% and 105% | 98 | 96.9 | 116 | 104 | 104 | 98.1 | 109
14 | CN1CCc2cc3c(cc2C1C1OC(=O)c2c1ccc1c2OCO1)OCO3 (single isomer, unassigned; (+)) [(+)-Bicuculline] | 102% and 97.1% | 96.5 | 97.6 | 106 | 99.2 | 99.5 | 93.9 | 96.7
15 | C[N+]1(C)[C@@H]2C[C@@H](OC(=O)[C@H](CO)c3ccccc3)C[C@H]1[C@@H]1O[C@@H]12 [Methscopolamine (Pamine)] | 97.7% and 84.7% | 82.5 | 79.5 | 87.8 | 82.4 | 84.1 | 83.2 | 84.8
16 | O=C(O)CCCCCCCCCO [10-Hydroxydecanoic acid] | 99.2% and 97.8% | 100 | 97.8 | 101 | 97.9 | 99.3 | 99.4 | 92.7
17 | CCO[C@H]1O[C@@H]2O[C@@]3(C)CC[C@H]4[C@H](C)CC[C@@H]([C@H]1C)[C@@]24OO3 [Arteether] | 68.2% and 63.3% | 69 | 62.3 | 64.4 | 69.8 | 45.7 | 55.5 | 52.5
18 | CC(=O)O[C@H]1[C@H]2[C@@H](OC(=O)Cc3ccccc3)[C@@H](C)C[C@]2(OC(C)=O)C(=O)/C(C)=C/[C@@H]2[C@H](CC[C@@]13CO3)C2(C)C [Euphorbiasteroid] | 63.8% and 85.5% | 84.1 | 111 | 27.6 | 46.1 | 30.6 | 27.2 | 22.4
19 | C=C[C@@H]1C2=CCOC(=O)C2=CO[C@H]1O[C@@H]1O[C@H](CO)[C@@H](O)[C@H](O)[C@H]1O [Gentiopicroside] | 97.2% and 95.7% | 96.3 | 94.5 | 99 | 98.5 | 104 | 94 | 108
20 | CCCCCCC[n+]1ccc(-c2cc[n+](CCCCCCC)cc2)cc1 [DHBP dibromide] | 51.7% and 49.9% | 56.3 | 71 | 76.1 | 53.9 | 76.4 | 51.8 | 52.4
21 | C[C@]12CC[C@H]3[C@@H](CC[C@@]45O[C@@H]4C(O)=C(C#N)C[C@]35C)[C@@H]1CC[C@@H]2O [Trilostane] | 92.4% and 94.7% | 97.6 | 87.4 | 92.5 | 95.4 | 102 | 123 | 118
